Records with an inconclusive call do not appear. Values without a mark were called inactive. Calls of active or inactive are those of the source. Calls follow the shape of the dose curve; as a rule, active = well fitted curve in the direction sought with a large enough effect; inconclusive = small, poorly fitted or top-dose-only effect, or another doubt; inactive = no such curve, though single readings can be large; an effect the other way counts as inactive or inconclusive.

Test [1] has as its target Aldehyde dehydrogenase, mitochondrial (Homo sapiens) (UniProt P05091). Put plainly: qHTS for Inhibitors of the Aldehyde Dehydrogenase Family (ALDH2) Primary screen (AID 2061308).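 Also: plate controls were vehicle for no effect and reference inhibitor for full effect; nearly all actives have a fitted effect of over 55% in size.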
The target of test [2] is Retinaldehyde dehydrogenase 3 (Homo sapiens) (UniProt P47895). Put plainly: qHTS for Inhibitors of the Aldehyde Dehydrogenase Family (ALDH1A3) Confirmatory screens (AID 2061311). Also: nearly all actives have a fitted effect of over 60% in size. Also: potency is read from the fitted curve at half-maximal effect. As to activity change, negative = inhibition: % is scaled to controls: 0 for no effect and ±100 for the full control effect.
Test [3] deals with Retinal dehydrogenase 2 (Homo sapiens) (UniProt O94788). The test is described as follows: qHTS for Inhibitors of the Aldehyde Dehydrogenase Family (ALDH1A2) Confirmation screens (AID 2061314). Also: nearly all actives have a fitted effect of over 65% in size. Also: potency is read from the fitted curve at half-maximal effect.
Test [4] has as its target Aldehyde dehydrogenase 1A1 (Homo sapiens) (UniProt P00352). The test is described as follows: qHTS for Inhibitors of the Aldehyde Dehydrogenase Family (ALDH1A1) Confirmatory screens (AID 2061316). Also: nearly all actives have a fitted effect of over 65% in size. Also: potency is read from the fitted curve at half-maximal effect. As to activity change, negative = inhibition: % is scaled to controls: 0 for no effect and ±100 for the full control effect.
The target in test [5] is Retinaldehyde dehydrogenase 3 (Homo sapiens) (UniProt P47895). The test is described as follows: qHTS for Inhibitors of the Aldehyde Dehydrogenase Family (ALDH1A3) Primary screen (AID 2061315).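 Also: plate controls were DMSO vehicle for no effect and reference inhibitor for full effect.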

With `C=CCNc1nnc(-c2cccc3ccccc23)o1`, the Potency result in test [1] is “inactive”. Further, the Potency in test [2] was 10.1 µM (active); in test [3] it was 8.96 µM (active); in test [4] it was 7.98 µM (active).
For `Oc1ccc(CNc2cc(Cl)ccn2)c2cccnc12`, in that order: “inactive”, 3.57 µM (active), 12.7 µM (active) and 8.96 µM (active).
For `COc1ccc(Nc2cc(O)c3ncccc3c2)cc1`, in that order: “inactive”, 0.0357 µM (active), “inactive” and “inactive”.
As for `NC(=O)C1CCN(c2ncc(-c3ccc4c(c3)OCCCO4)s2)CC1`, the Potency entry in test [1], in test [2] and in test [5] was “inactive” each time. Further, in test [3], the Potency was 3.57 µM (active).
With `CNC(=O)C1=C(C)NC(Nc2nc3ccccc3o2)=NC1c1[nH]ncc1Cl` (stereo not given), the Potency result in test [1], in test [2] and in test [5] was “inactive” each time.
For the compound `Oc1cc(NCc2ccc(F)cc2)cc2cccnc12`, the Potency entry in test [1] and in test [3] was “inactive” throughout. The Potency in test [2] is 1.59 µM (active); in test [4] it was 7.12 µM (active).
Take `NNc1ccc(NC(=O)c2cccs2)cn1`: the Potency entry in test [1] and in test [5] was “inactive” each time. In addition, the Potency in test [2] was 11.3 µM (active).
As for `O=C1Nc2ccccc2/C1=C\c1ccc([N+](=O)[O-])cc1`, the Potency result in test [1] and in test [5] was “inactive” each time. For the same compound, the Potency was 17.8 µM (active) in test [2] and 2.83 µM (active) in test [3].
On to `CN(C)c1cccc(-c2cnc(N3CCC(C(N)=O)CC3)nc2)c1`, for which the Potency entry in test [1] was “inactive”. Besides, the figures for the Potency in test [2], in test [3] and in test [4] were 22.5 µM (active), 12.7 µM (active) and 11.3 µM (active), respectively.
As for `O=C1Nc2ccc(C(=O)c3ccco3)cc2/C1=C/c1cc(Cl)c(O)c(Cl)c1`, the Potency result in test [1] and in test [5] was “inactive” throughout. Further, the values for the Potency in test [2] and in test [3] were 14.1 µM (active) and 12.6 µM (active), respectively.
With `Cc1ccc2nc3sc(C(=O)N4CCOCC4)cc3cc2c1`, the Potency result in test [1] and in test [5] was “inactive” throughout. Moreover, in test [2], the Potency was 25.2 µM (active).
`Cc1occc1-c1ccc2ncnc(NCc3ncc[nH]3)c2c1`: the Potency entry in test [1] and in test [5] was “inactive” in each case. In addition, the Potency in test [2] is 4 µM (active).
With `c1c[nH]c(C2CCN(c3ncc(-c4ccc5c(c4)OCCCO5)s3)CC2)n1`, the Potency entry in test [1] and in test [5] was “inactive” throughout. The values for the Potency in test [2], in test [3] and in test [4] were 5.04 µM (active), 4 µM (active) and 1.79 µM (active), respectively.
With `CC(=O)N1CCN(c2ccc(NCc3ccccc3)cc2)CC1`, in test [1], the Potency entry was “inactive”. Besides, the results for the Potency in test [2], in test [3] and in test [4] were 12.7 µM (active), 11.3 µM (active) and 10.1 µM (active), respectively.
In the case of `COc1ccc(CNc2ccc(S(=O)(=O)Nc3nccs3)cc2)cc1O`, the Potency result in test [1] and in test [5] was “inactive” throughout. For the same compound, the Potency in test [2] is 5.65 µM (active); in test [3] it was 6.34 µM (active); in test [4], 7.12 µM (active).
Consider `COc1ccc(NC(=O)Nc2ccc(-c3nc4ccccc4[nH]3)cc2)cc1OC`, for which the Potency entry in test [1], in test [2] and in test [5] was “inactive” throughout.
In the case of `CC(=O)N1CCN(c2ccc(NCc3cccc(C)c3)cc2)CC1`, the Potency result in test [1] is “inactive”. Besides, the Potency in test [2] is 20.1 µM (active); in test [3], 12.7 µM (active); in test [4] it was 12.7 µM (active).
As to `C/C=C/c1ccc2oc(-c3ccc(O)c(OC)c3)c(C)c2c1`, in test [1], the Potency result was “inactive”. Besides, the figures for the Potency in test [2], in test [3] and in test [4] were 1.01 µM (active), 25.1 µM (active) and 17.9 µM (active), respectively.
On to `Cc1ccnc(NC(=S)N[C@@H]2CCN(c3cccc(C(F)(F)F)c3)C2)c1`, for which the Potency entry in test [1], in test [2] and in test [5] was “inactive” throughout.
In the case of `Cc1ccc(NS(=O)(=O)c2cc3c(cc2N2CCC2)NC(=O)CC3)cc1C`, the Potency entry in test [1], in test [2] and in test [5] was “inactive” throughout. Besides, the Potency is 22.5 µM (active) in test [3] and 11.3 µM (active) in test [4].
As to `Nc1cccc(CNc2ccc(S(=O)(=O)Nc3nccs3)cc2)c1O`, the activity change, negative = inhibition in test [1] is 2.56% [at 11.2 µM]; in test [5], -14.8% [at 11.2 µM]. The Potency is 10.1 µM (active) in test [2] and 11.3 µM (active) in test [4]. Further, the Potency result in test [3] is “inactive”.
`Cc1ccc(CNc2ccc(N3CCNCC3)cc2)cc1`: in test [1], the Potency entry is “inactive”. Also, the Potency in test [2] is 14.2 µM (active); in test [3], 10.1 µM (active); in test [4] it was 11.3 µM (active).
Regarding `Oc1cccc2cc(NCc3ccccc3F)cnc12`, the Potency entry in test [1] and in test [5] was “inactive” in each case. In addition, the Potency in test [2] is 7.12 µM (active); in test [3], 15.9 µM (active).
Consider `CCC(=O)NC(c1ccco1)c1cc(Br)c2cccnc2c1O` (stereo not given), for which the Potency entry in test [1] and in test [5] was “inactive” each time. Also, the Potency in test [2] is 12.7 µM (active); in test [3], 11.3 µM (active).
As for `CC(=O)Nc1sc2c(c1-c1ccc(N3CCN(C(C)=O)CC3)nc1)CCNC2`, the Potency result in test [1] and in test [5] was “inactive” throughout. The Potency is 12.7 µM (active) in test [2] and 7.98 µM (active) in test [3].
Take `CC1(C)N=C(Nc2nc3ccccc3o2)NC2=C1C(=O)CCC2`: the Potency entry in test [1], in test [2] and in test [5] was “inactive” in each case.
For the compound `CC(C)(C)OC(=O)N1CCN(c2ccc(NCc3occc3-c3ccc(C#N)cc3)cc2)CC1`, in test [1], the Potency result is “inactive”. Besides, the Potency in test [2] is 20.1 µM (active); in test [3] it was 12.7 µM (active); in test [4] it was 11.3 µM (active).

For the origin of these results see PubChem BioAssay (NCATS).
